# Compound activity from PubChem.
# A selection: hits, their analogues and other compounds. The true share with any hit is near 1.5%.
# RAD52 anneal inh = blocks human RAD52 DNA annealing; P43351; recombinant RAD52 DNA annealing, FRET fluorescence; inhibition, % at 18.7 µM; 360,000 compounds, 0.46% hits;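 active means every replicate showing at least 50% inhibition; inconclusive means mean inhibition at least 50% but not in every replicate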
# NSD2 inh = NSD2 (human) methyltransferase inhibition | O96028 | NSD2 peptide methylation, AlphaScreen, 120 min | inhibition, % at 12.5 µM | 310,000 compounds, 0.54% hits | AID 743445; in the data active means inhibition above about 50%
# Target sequence (O96028 whole entry, looked up): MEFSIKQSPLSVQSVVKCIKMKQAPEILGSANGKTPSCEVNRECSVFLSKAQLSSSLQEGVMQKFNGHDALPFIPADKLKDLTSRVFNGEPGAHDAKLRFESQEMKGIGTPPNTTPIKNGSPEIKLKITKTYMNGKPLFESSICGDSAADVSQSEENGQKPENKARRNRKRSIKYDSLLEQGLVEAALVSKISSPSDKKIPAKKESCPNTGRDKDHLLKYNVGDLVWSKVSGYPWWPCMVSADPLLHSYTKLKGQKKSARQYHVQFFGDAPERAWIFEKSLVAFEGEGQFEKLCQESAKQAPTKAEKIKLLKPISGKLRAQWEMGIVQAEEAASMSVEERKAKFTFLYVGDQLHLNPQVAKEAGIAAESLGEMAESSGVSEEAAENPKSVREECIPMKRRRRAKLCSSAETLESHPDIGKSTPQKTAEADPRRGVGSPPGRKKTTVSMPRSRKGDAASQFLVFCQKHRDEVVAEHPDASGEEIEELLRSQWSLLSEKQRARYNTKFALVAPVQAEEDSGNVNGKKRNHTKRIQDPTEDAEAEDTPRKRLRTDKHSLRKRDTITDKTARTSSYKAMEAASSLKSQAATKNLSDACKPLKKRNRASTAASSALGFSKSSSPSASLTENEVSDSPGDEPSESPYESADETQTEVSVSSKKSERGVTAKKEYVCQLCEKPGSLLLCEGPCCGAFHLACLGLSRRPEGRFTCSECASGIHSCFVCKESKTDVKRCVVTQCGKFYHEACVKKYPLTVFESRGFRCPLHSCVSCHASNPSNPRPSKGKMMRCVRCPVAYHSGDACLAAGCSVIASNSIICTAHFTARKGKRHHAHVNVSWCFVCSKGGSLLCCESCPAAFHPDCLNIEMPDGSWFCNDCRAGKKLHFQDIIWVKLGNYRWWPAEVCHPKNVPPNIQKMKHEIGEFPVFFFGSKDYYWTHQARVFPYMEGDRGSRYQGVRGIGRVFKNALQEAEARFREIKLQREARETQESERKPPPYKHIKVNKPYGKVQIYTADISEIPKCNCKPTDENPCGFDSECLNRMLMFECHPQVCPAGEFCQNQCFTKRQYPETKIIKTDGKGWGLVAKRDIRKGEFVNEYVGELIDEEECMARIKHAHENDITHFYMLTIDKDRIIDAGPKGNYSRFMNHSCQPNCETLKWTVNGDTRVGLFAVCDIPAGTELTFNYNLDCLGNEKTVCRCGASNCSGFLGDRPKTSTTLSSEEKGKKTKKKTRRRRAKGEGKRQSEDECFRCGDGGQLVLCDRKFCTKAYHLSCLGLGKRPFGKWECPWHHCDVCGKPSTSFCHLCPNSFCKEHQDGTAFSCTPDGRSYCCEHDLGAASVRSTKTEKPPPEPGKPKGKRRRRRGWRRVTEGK
# MLL AF4-AF9 inh = blocks AF4 peptide binding to human AF9 | 350,000 compounds, 0.47% hits | inhibition, % at 10 µM | P42568 | AlphaScreen, biotin-AF4 peptide binding to FLAG-AF9;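 active means every replicate reaching a set inhibition limit, whatever the replicate mean, cut at about 25% in these data; inconclusive means mean inhibition reaches that limit but some replicates miss it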
# miR122 inh = blocks miR-122 activity in Huh7 sensor cells; Huh7 miR-122 Renilla luciferase sensor, 48 h; neutral wells = 0, positive control = 100; 340,000 compounds, 0.3% hits; activation (reporter increase), % at 12.5 µM; AID 602342;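 active means mean replicate activation score at least 90 and every replicate individually at or above 90; inconclusive means only one of the two criteria met; inactive means neither criterion met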;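 further: higher luciferase means less miR-122 activity so hits act as miR-122 inhibitors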
# Casp6 inh = caspase-6 (human) enzyme inhibition | purified caspase-6, Z-VEID-R110 cleavage fluorescence | P55212 | 350,000 compounds, 0.53% hits | inhibition, % at 12.5 µM | AID 686996;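 active means mean inhibition across replicates at least about 35%, with every replicate also reaching that limit, limit read from the data; inconclusive means only one of the two criteria met; inactive means neither criterion met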
# miR-27b qPCR = miR-27b effect in Huh7 as miR-122 inhibitor selectivity check; AID 687039; shares compounds with miR122 inh; relative miR-27b level (unnormalised ratio), ratio at 35 µM; 35 tested, under 10 active; Huh7 miR-27b levels, qRT-PCR, 48 h;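 active means compounds lowering miR-27b whose fitted half-maximal dose is at most twice their top tested dose; inconclusive means flat curve with moderate drop, or poor fit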
# AlphaScreen intf = AlphaScreen signal interference counter-screen hit; signal luminescence; AC50, µM (doses to about 12 µM); shares compounds with MLL AF4-AF9 inh; 530 compounds, 45% hits; AID 720494; cut-off not given, nearly all actives have AC50 up to about 14 µM
# RAD52 DNA ctr = counter-screen for RAD52 inhibitors: DNA binding compounds. shares compounds with RAD52 anneal inh. Salmon sperm DNA/acridine orange FP displacement. AC50, µM. 1,000 compounds, 8% hits. AID 652128;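 active means fitted half-maximal concentration for signal loss at or below twice the highest dose tested, in every separate run, actives reach about 64 µM in these data; inconclusive means runs disagree, or flat partial signal loss, or poor fit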
# CASP1 counter = caspase-1 (human) inhibition counter-screen. 100 tested, under 10 active. purified caspase-1, Z-YVAD-R110 cleavage fluorescence. AID 743289. shares compounds with Casp6 inh. activity change, negative = inhibition, % at 35 µM;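 active means compounds lowering fluorescence whose fitted half-maximal concentration is no more than twice their top tested dose; inconclusive means flat fit with 30 to 70% inhibition, or poor fit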
# AlphaScreen art = interferes with AlphaScreen signal, flagging NSD2 false positives | AC35, µM (series often up to 10 µM) | 1,500 compounds, 9.4% hits | AlphaScreen artifact counterscreen, preloaded methylated H4 peptide | shares compounds with NSD2 inh; call rule not given here
# Hits are given with their value; 0 = inactive; ? = inconclusive; - = no result given; ! = a repeat was not active.
SMILES,RAD52 anneal inh,NSD2 inh,MLL AF4-AF9 inh,miR122 inh,Casp6 inh,RAD52 DNA ctr,others
COC(=O)[C@H]1[C@H](CO)[C@H]2Cn3c(ccc(C4=CCCCC4)c3=O)[C@@H]1N2CC1CC1,0,-,0,-,0,-,
OCCNCCc1c[nH]c2ccc(OCc3ccccc3)cc12,0,0,0,0,0,-,
O=C(CN1CCOCC1)Nc1ccc(Br)cc1C(=O)c1ccccc1,-,0,-,100,-,-,miR-27b qPCR=0
CCC(=NCCCN(CC)CC)c1c(O)n(C2CCCCC2)c(=O)[nH]c1=O,-,51,-,0,-,-,AlphaScreen art=0
CCN(CC)CCCN=C(C)c1c(O)n(C2CCCCC2)c(=O)[nH]c1=O,-,0,-,0,-,-,
Cc1c(P(=S)(c2ccccc2)c2ccccc2)[n+]2ccccc2n1C,97!,0,66!,0,0,0,AlphaScreen intf=0
Cc1c(P(=S)(c2ccccc2)c2ccccc2)c2ccccc2n1C,-,0,-,-,-,-,
COC(=O)[C@H]1[C@H](CO)[C@H]2Cn3c(cccc3=O)[C@@H]1N2CCc1ccccc1,0,-,0,-,0,-,
CCCNC(=O)N1[C@@H]2Cn3c(ccc(-c4ccccc4OC)c3=O)[C@H]1[C@@H](C(=O)OC)[C@@H]2CO,0,-,0,0,0,-,
Cc1cccc(S(=O)(=O)N2[C@@H]3c4ccc(-c5ccc(F)cc5)c(=O)n4C[C@H]2[C@H](CO)[C@H]3C(=O)O)c1,-,-,0,-,-,-,
COc1ccc2c(c1OC)CN1CCc3cc4c(cc3C1C2)OCO4 (stereo not given),0,-,0,0,-,-,
COc1ccc(/C=N\N=C(N)N)cc1,0,0,0,-,0,-,
COC(=O)[C@H]1[C@H](CO)[C@H]2Cn3c(ccc(C4=CCCCC4)c3=O)[C@@H]1N2CC1CCCCC1,0,-,0,-,0,-,
O=C1NC(=O)C2(CCCc3ccc(N(CCCl)CCCl)cc32)N1 (stereo not given),0,0,0,0,0,-,
O=C(Cc1cccnc1)N1CCCCN2[C@@H](CO)[C@@H](c3ccc(C#CC4CC4)cc3)[C@@H]2C1,0,-,0,0,0,-,
Cc1ccccc1-c1ccc([C@H]2[C@@H](CO)N3CCCCN(C(=O)Cc4ccccn4)C[C@@H]23)cc1,0,-,0,0,0,-,
Cc1[nH]c2ccc(OCc3ccccc3)cc2c1CCN,0,0,41,0,0,-,AlphaScreen intf=0
CCC1CN2CCc3cc(OC)c(OC)cc3C2CC1CC1NCCc2c1[nH]c1ccc(O)cc21 (stereo not given),0,0,?,0,0,-,AlphaScreen intf=0
Cc1cc(/C=C2\C(=O)NC(=O)N(Cc3ccccc3Cl)C2=O)c(C)n1-c1ccc(C(=O)O)cc1,0,58,0,-,48,-,AlphaScreen art=0
Nc1ccc(CC(N)c2csc(Nc3ncccn3)n2)cc1 (stereo not given),87,0,0,-,0,0,
O=C(Cc1ccccc1)N1CCCCN2[C@H](CO)[C@H](c3ccc(C#CC4(O)CCCC4)cc3)[C@@H]2C1,0,-,0,0,0,-,
CC(=O)NC1=C(N2CC2C)C(=O)C(NC(C)=O)=C(N2CC2C)C1=O (stereo not given),0,115,0,0,38,-,AlphaScreen art=0
O=c1[nH]c2ccccc2n1C1CCN(C(c2nnnn2C2CCCCC2)C2CC2)CC1 (stereo not given),0,-,36,0,0,-,AlphaScreen intf=0
COc1cc2c(cc1OC)-c1c(OC)c(OC)cc3c1[C@H](C2)N(C)CC3,76,-,0,0,58,0,CASP1 counter=0
COc1cc2c(ccc3c4cc(OC)c(OC)cc4c[n+](C)c23)cc1O,97,0,0,0,0,21µM,
SMILES,RAD52 anneal inh,NSD2 inh,MLL AF4-AF9 inh,miR122 inh,Casp6 inh,RAD52 DNA ctr,others
O=C(Cc1cccnc1)N1CCCCN2[C@H](CO)[C@@H](c3ccc(C#CC4CC4)cc3)[C@H]2C1,0,-,0,0,0,-,
CN1CCN(c2ccc(N)cc2Cl)CC1,85,77,88,0,0,39µM,AlphaScreen intf=5.4µM;AlphaScreen art=0
NC1(C(=O)O)CCCc2ccc(N(CCCl)CCCl)cc21 (stereo not given),61,0,0,0,0,0,
Cc1cc(/C=C2\C(=O)NC(=O)N(Cc3ccccc3)C2=O)c(C)n1-c1ccc(Cl)c(C(=O)O)c1,0,137,0,-,66,-,AlphaScreen art=0
CCN(CC)c1ccc(CN(C)CCc2ccc(OC)c(OC)c2)cc1,-,0,-,0,-,-,
CCOC(=O)[C@@H]1[C@@H]2NC(=O)N(C)[C@@]1(C)Oc1ccccc12,0,-,0,-,0,-,
Cc1cccc(S(=O)(=O)N2[C@@H]3c4ccc(-c5ccccc5)c(=O)n4C[C@H]2[C@H](CO)[C@H]3C(=O)O)c1,0,-,0,0,0,-,
NC(N)=Nc1ccc2[nH]c3c(c2c1)C[C@@]1(O)[C@H]2Cc4ccc(O)c5c4[C@@]1(CCN2CC1CC1)C3O5 (stereo not given in full),53,-,-,0,0,0,
OC[C@@H]1[C@@H]2c3ccccc3NC[C@@H]2N1Cc1cccnc1,0,-,0,0,0,-,
CCN(CCCl)c1cc(CN(C)C)cc(NC(=O)c2ccc(C(=O)Nc3cc(CN(C)C)cc(N(CC)CCCl)c3)cc2)c1,105,0,70,0,0,?,AlphaScreen intf=2.5µM
Cc1ccc2c(C)c3ccc4ccccc4c3c[n+]2c1,93,0,0,0,0,13µM,
COc1ccc(CC2=NCCc3cc(OC)c(OC)cc32)cc1OC,57,-,0,0,-,0,
C[C@]12CCC3C(CC[C@H]4C[C@@H](O)CC[C@]34C)C1CC[C@@H]2OC(=O)[C@H](N)CCCCN (stereo not given in full),97,-,0,0,0,0,
COC(=O)[C@@H]1[C@@H](CO)[C@@H]2Cn3c(ccc(-c4cncnc4)c3=O)[C@H]1N2S(=O)(=O)c1ccccc1C,0,-,0,0,0,-,
CC=Cc1ccc2n(c1=O)C[C@@H]1[C@@H](CO)[C@H](C(=O)OC)[C@H]2N1S(=O)(=O)c1cccc(C)c1 (mixture of isomers),0,-,0,-,0,-,
Cc1cc(/C=C2\C(=O)NC(=O)N(c3cccc(F)c3)C2=O)c(C)n1-c1ccc(C(=O)O)c(Cl)c1,0,0,0,0,0,-,
CSCCC(c1nnnn1C1CCCCC1)N1CCC(n2c(=O)[nH]c3ccccc32)CC1 (stereo not given),0,-,34,0,0,-,AlphaScreen intf=0
Cc1[nH]c2ccc(O)cc2c1CCN,81,-,32,0,-,0,
NC(N)=N/N=C/c1ccc(N(c2ccccc2)c2ccccc2)cc1,89,0,0,-,63,0,
